Assay [1] can be described thus: ATG_DR4_LXR_CIS: Attagene CIS-FACTORIAL HepG2 Assay for human Liver X Receptor (LXR), DR4 submotif (AID 2282929). The note with it: HepG2 Attagene DR4 cis-reporter, mRNA transcription; AC50: actives raise or lower the signal unless noted; outcome: actives raise or lower the signal unless noted. Put shortly:
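Cells were transfected with multiple reporter transcription units, exposed to chemicals for 24 hours, then lysed for RNA. Reporter mRNA induction was measured by RT-PCR with capillary electrophoresis detection and fitted in both directions relative to DMSO.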

Assay [2] addresses Aryl hydrocarbon receptor (Homo sapiens) (UniProt P35869). Briefly: ATG_Ahr_CIS: Attagene CIS-FACTORIAL HepG2 Assay for human Aryl Hydrocarbon Receptor (Ahr) (AID 2282930). The note with it: HepG2 AhR cis-factorial reporter transcription; actives raise or lower the signal. Put shortly: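 Following 24 h of chemical dosing, transfected HepG2 liver cells with cis-driven reporter units were lysed for RNA; reporter mRNA was quantified via RT-PCR and capillary electrophoresis, and responses fitted bidirectionally from DMSO.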

Assay [3] can be described thus: ATG_AP_1_CIS: Attagene CIS-FACTORIAL HepG2 Assay for human Activator Protein 1 (AP-1) (AID 2282931). The note with it: HepG2 Attagene cis-factorial AP-1 reporter mRNA; actives raise or lower the signal. The method in brief:
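Endogenous transcription-factor activity in human HepG2 liver cells is read through a cis-promoter reporter transcript, sampled 24 h after dosing. Detection uses RT-PCR with capillary electrophoresis; values come from bidirectional fitting relative to DMSO.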

Assay [4] can be described thus: ATG_AP_2_CIS: Attagene CIS-FACTORIAL HepG2 Assay for human Activator Protein 2 (AP-2) (AID 2282932). The note with it: HepG2 AP-2 cis-reporter, Attagene transcription factor profiling; AC50: actives raise or lower the signal unless noted; outcome: actives raise or lower the signal unless noted. The method in brief:
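HepG2 cells were transiently transfected with multiple cis-promoter reporter transcription units and dosed for 24 h. Reporter mRNA was measured by RT-PCR with capillary electrophoresis fluorescence; bidirectional fits relative to DMSO baseline.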

Assay [5] can be described thus: ATG_BRE_CIS: Attagene CIS-FACTORIAL HepG2 Assay for human Bone Morphogenetic Protein (BMP) Response Element (BRE) (AID 2282933). The note with it: HepG2 BMP response element reporter, Attagene transcription factor profiling; actives raise or lower the signal. Put shortly: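 Gain- or loss-of-signal was derived by bidirectional fitting against DMSO controls. The signal came from reporter mRNA, measured by RT-PCR and capillary electrophoresis, in HepG2 cells transiently carrying multiple reporter units and dosed for 24 h.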

Assay [6] deals with Transcription factor E2F1 (Homo sapiens) (UniProt Q01094). Briefly: ATG_E2F_CIS: Attagene CIS-FACTORIAL HepG2 Assay for human E2F Transcription Factor 1 (AID 2282935). The note with it: HepG2 Attagene cis-reporter, E2F reporter RNA transcripts; actives raise or lower the signal. The method in brief: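 HepG2 cells transiently transfected with multiplexed cis-element reporter units, dosed for 24 h. Reporter mRNA measured by RT-PCR, 6-FAM primer-extension labeling, HpaI digestion and capillary electrophoresis; bidirectional fit versus DMSO baseline.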

A short description of assay [7]: ATG_E_Box_CIS: Attagene CIS-FACTORIAL HepG2 Assay for human Enhancer Box (E-box) (AID 2282936). The note with it: HepG2 E-box cis-reporter transcription, actives raise or lower the signal. The method in brief:
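HepG2 cells transiently transfected with multiplexed cis-element reporter units sensing endogenous transcription factor activity; 24 h compound exposure. Reporter mRNA measured by RT-PCR, 6-FAM primer extension, HpaI digestion and capillary electrophoresis; bidirectional fit versus DMSO.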

Assay [8] can be described thus: ATG_M_61_CIS: Attagene CIS-FACTORIAL HepG2 Assay for M61 Transcription Factor (Internal Marker) (AID 2282937). The note with it: HepG2 Attagene CIS-FACTORIAL M61 internal marker reporter; actives raise or lower the signal. The method in brief:
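Cells were transfected with reporter units under cis-regulatory promoters, treated with chemicals for 24 h, then lysed for RNA. Reporter transcripts were quantified by RT-PCR and capillary electrophoresis, and activity was fitted bidirectionally against DMSO.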

A short description of assay [9]: ATG_EGR_CIS: Attagene CIS-FACTORIAL HepG2 Assay for human Early Growth Response 1 (EGR1) (AID 2282938). The note with it: HepG2 Attagene CIS-FACTORIAL EGR reporter mRNA; actives raise or lower the signal. The method in brief:
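Endogenous TF activity in HepG2 liver cells was gauged through cis-promoter reporter constructs transiently transfected. After 24 h dosing, reporter mRNA was quantified by RT-PCR and capillary electrophoresis, and curves fitted in both directions versus DMSO.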

The nature of assay [10]: ATG_M_19_CIS: Attagene CIS-FACTORIAL HepG2 Assay for M19 Transcription Factor (Internal Marker) (AID 2282939). The note with it: HepG2 Attagene CIS-FACTORIAL M19 internal marker reporter; actives raise or lower the signal. The method in brief:
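Following a 24 h exposure, RNA from transfected HepG2 cells was reverse-transcribed, PCR-amplified with reporter-specific primers, end-labelled with 6-FAM and HpaI-digested before capillary separation. Values represent gain or loss versus DMSO.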

Assay [11] is described as follows: ATG_ERE_CIS: Attagene CIS-FACTORIAL HepG2 Assay for Estrogen Response Element (ERE) (AID 2282940). The note with it: HepG2 ERE cis-reporter, Attagene RNA transcript; actives raise or lower the signal. The method in brief:
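HepG2, transient cis-reporter units, 24 h exposure. RNA isolated, oligo(dT) RT, reporter-specific PCR, FAM extension, HpaI cut, CE detection. Gain/loss-of-signal vs DMSO.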

Assay [12] in a line: ATG_Ets_CIS: Attagene CIS-FACTORIAL HepG2 Assay for human Erythroblast Transformation Specific (ETS) (AID 2282941). The note with it: HepG2 ETS cis-reporter transcription; AC50: actives raise or lower the signal unless noted; outcome: actives raise or lower the signal unless noted. Put shortly: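 After transient cis-reporter transfection, HepG2 cells receive test chemical for 24 h. Reporter mRNA levels, measured by RT-PCR and capillary electrophoresis fluorescence, are analysed bidirectionally relative to the DMSO baseline.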

The target of assay [13] is Hepatocyte nuclear factor 3-beta (Homo sapiens) (UniProt Q9Y261). Briefly: ATG_FoxA2_CIS: Attagene CIS-FACTORIAL HepG2 Assay for human Forkhead box A2 (FOXA2) (AID 2282942). The note with it: HepG2 cis-reporter transcription factor activity, 24 h; actives raise or lower the signal. Put shortly: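 Endogenous transcription factor activity was read in HepG2 cells carrying transiently transfected cis-promoter reporter units. After 24 h dosing, reporter mRNA was quantified by RT-PCR and capillary electrophoresis, and values fitted bidirectionally versus DMSO.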

The nature of assay [14]: ATG_FoxO_CIS: Attagene CIS-FACTORIAL HepG2 Assay for human Forkhead box O (FoxO) (AID 2282943). The note with it: HepG2 Attagene cis-reporter, FoxO element, mRNA; actives raise or lower the signal. Put shortly: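 24 h chemical exposure, HepG2 with transient cis-MRTU transfection. RNA extraction, oligo(dT) RT, reporter-specific PCR, primer-extension labelling, HpaI digestion, CE fragment analysis; bidirectional fit, DMSO baseline.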

Assay [15] is described as follows: ATG_GATA_CIS: Attagene CIS-FACTORIAL HepG2 Assay for human GATA Binding Protein (AID 2282944). The note with it: HepG2 GATA cis-element reporter, Attagene multiplex mRNA; actives raise or lower the signal. Put shortly: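 DMSO serves as negative control and baseline for bidirectional fitting of reporter mRNA changes. HepG2 cells bearing transiently transfected cis-promoter reporters were exposed 24 h; transcripts detected via RT-PCR and capillary electrophoresis.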

Assay [16] can be described thus: ATG_GLI_CIS: Attagene CIS-FACTORIAL HepG2 Assay for human Zinc Finger Protein GLI1 (AID 2282945). The note with it: HepG2, Attagene cis-factorial reporter mRNA, GLI element; actives raise or lower the signal. Put shortly: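 HepG2 cells transiently transfected with cis-promoter multiplexed reporter units report endogenous transcription factor activity. After 24 h chemical exposure, reporter mRNA was quantified by RT-PCR, 6-FAM labelling, HpaI digestion and capillary electrophoresis, with bidirectional fitting against DMSO.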

Assay [17] can be described thus: ATG_ISRE_CIS: Attagene CIS-FACTORIAL HepG2 Assay for human Interferon Regulatory Factor 1 (IRF1) binding to an Interferon-Stimulated Response Element (ISRE) (AID 2282948). The note with it: HepG2 ISRE cis-reporter (Attagene), mRNA transcription readout; actives raise or lower the signal. The method in brief: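 Quantitation relies on labelled RT-PCR fragments separated by capillary electrophoresis. Human HepG2 cells bearing cis-promoter reporter constructs were treated 24 h; DMSO served as baseline for bidirectional fitting.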

The target in assay [18] is Bile acid receptor (Homo sapiens) (UniProt Q96RI1). Briefly: ATG_IR1_CIS: Attagene CIS-FACTORIAL HepG2 Assay for human Nuclear Receptor Subfamily 1 Group H Member 4 (NR1H4), IR1 submotif (AID 2282946). The note with it: IR1 reporter transcription, actives raise or lower the signal. The method in brief: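 Transient MRTU transfection, HepG2; 24 h dosing; RNA → RT-PCR → 6-FAM primer extension → HpaI digest → capillary electrophoresis fluorescence. Gain/loss of signal fitted relative to DMSO.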

A short description of assay [19]: ATG_GRE_CIS: Attagene CIS-FACTORIAL HepG2 Assay for human Glucocorticoid Response Elements (GRE) (AID 2282947). The note with it: HepG2 GRE cis-reporter, Attagene multiplex mRNA; AC50: actives raise or lower the signal unless noted; outcome: actives raise or lower the signal unless noted. The method in brief:
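HepG2 cells transiently transfected with multiple cis-promoter reporter units measure endogenous TF activity; 24 h compound exposure. Reporter mRNA quantified by RT-PCR, FAM labelling, HpaI digestion and capillary electrophoresis; bidirectional fit vs DMSO baseline.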

Where “and” joins values, the source holds several entries; their conditions need not be identical. Equal entries are not always repeated. Calls of active or inactive are those of the source. Rule for the calls: active = hit-call score of the fitted dose curve at least 0.9, where 1 is the maximum; inactive = score below 0.9.

Sequence of Transcription factor E2F1 (Homo sapiens) (Q01094 whole entry, looked up): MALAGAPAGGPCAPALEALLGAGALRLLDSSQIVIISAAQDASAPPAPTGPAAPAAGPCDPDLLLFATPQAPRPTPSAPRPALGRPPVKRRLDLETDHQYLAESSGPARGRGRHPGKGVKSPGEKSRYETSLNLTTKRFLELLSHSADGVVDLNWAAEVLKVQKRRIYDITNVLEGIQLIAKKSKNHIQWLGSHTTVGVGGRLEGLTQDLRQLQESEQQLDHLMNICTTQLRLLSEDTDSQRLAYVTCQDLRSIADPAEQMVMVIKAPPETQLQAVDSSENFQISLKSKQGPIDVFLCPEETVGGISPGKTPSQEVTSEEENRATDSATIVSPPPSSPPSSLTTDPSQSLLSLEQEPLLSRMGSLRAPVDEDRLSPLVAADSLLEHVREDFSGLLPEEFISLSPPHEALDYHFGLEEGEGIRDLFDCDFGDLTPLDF
Sequence of Aryl hydrocarbon receptor (Homo sapiens) (P35869 whole entry, looked up): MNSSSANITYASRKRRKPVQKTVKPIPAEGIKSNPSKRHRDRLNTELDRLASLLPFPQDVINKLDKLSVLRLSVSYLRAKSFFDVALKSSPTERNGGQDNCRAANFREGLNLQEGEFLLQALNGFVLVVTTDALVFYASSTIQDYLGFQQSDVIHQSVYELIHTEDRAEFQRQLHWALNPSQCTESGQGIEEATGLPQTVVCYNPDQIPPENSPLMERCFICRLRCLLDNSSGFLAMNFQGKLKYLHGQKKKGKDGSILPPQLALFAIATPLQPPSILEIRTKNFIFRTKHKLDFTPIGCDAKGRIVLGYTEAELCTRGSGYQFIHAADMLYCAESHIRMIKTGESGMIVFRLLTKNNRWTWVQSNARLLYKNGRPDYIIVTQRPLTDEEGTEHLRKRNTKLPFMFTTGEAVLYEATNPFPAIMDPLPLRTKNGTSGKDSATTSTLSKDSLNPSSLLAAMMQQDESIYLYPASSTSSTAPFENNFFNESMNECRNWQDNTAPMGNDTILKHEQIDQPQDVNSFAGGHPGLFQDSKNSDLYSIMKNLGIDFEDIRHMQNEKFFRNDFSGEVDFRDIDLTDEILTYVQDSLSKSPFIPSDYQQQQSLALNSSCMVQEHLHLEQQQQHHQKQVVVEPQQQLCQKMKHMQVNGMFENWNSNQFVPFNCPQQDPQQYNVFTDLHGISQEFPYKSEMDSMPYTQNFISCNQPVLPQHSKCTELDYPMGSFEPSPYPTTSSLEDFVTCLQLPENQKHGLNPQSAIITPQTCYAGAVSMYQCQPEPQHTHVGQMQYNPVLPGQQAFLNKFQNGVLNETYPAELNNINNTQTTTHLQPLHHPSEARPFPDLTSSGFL
Sequence of Hepatocyte nuclear factor 3-beta (Homo sapiens) (Q9Y261 whole entry, looked up): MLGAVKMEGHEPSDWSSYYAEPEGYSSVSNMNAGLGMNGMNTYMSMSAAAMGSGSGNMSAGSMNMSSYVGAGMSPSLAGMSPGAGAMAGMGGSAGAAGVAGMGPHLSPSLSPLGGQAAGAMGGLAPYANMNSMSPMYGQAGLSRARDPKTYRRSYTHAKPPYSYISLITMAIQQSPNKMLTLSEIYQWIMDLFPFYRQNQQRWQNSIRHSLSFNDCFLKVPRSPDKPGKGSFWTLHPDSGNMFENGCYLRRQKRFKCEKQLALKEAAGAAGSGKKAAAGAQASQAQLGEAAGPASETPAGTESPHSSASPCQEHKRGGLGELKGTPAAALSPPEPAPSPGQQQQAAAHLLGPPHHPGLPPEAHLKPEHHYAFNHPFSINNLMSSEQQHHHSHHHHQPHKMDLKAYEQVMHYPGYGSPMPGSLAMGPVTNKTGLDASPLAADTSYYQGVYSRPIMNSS
Sequence of Bile acid receptor (Homo sapiens) (Q96RI1 whole entry, looked up): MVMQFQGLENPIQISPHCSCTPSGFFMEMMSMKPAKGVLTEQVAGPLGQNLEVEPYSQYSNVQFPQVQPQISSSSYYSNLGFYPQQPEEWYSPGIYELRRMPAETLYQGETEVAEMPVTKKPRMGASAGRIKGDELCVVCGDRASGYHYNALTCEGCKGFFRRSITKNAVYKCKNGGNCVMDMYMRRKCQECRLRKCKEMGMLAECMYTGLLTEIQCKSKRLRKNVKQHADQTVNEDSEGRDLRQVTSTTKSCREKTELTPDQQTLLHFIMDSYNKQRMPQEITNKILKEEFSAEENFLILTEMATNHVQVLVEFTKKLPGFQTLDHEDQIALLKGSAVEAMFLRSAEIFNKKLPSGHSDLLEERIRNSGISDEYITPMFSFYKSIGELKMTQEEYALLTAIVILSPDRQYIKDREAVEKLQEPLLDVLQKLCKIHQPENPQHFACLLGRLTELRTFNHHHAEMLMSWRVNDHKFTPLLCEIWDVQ

For `Cc1cc(=O)oc2cc(O)ccc12`, the call in assay [1], in assay [2], in [3], in [4], in [5] and in assay [6] was inactive. The result in assay [7], in assay [8], in assay [9], in assay [10], in assay [12] and in assay [13] was inactive. For the same compound, the outcome in [14], in [15], in assay [16] and in assay [17] was inactive. Besides, the AC50 in assay [11] is 41.8 µM (active) and 58.5 µM (active).

For the compound `COCC1CCC(CO)CC1` (configuration not stated), the compound was called inactive in assay [1], in assay [2], in assay [3], in assay [4], in assay [5] and in [6]. Besides, the outcome in assay [7], in [8], in assay [9], in [12], in assay [14] and in assay [15] was inactive. In addition, the result in assay [16], in assay [18], in [19] and in assay [17] was inactive. The AC50 in assay [11] is 24.4 µM (active).

For the compound `Oc1cc2ccccc2cc1O`, the result in assay [1], in [4], in [5], in [6], in assay [7] and in [8] was inactive. For the same compound, the result in assay [9], in [12], in assay [13], in [14], in [15] and in assay [16] was inactive. Further, the result in assay [18], in assay [19] and in [17] was inactive. Besides, the results for the AC50 in [2], in assay [3] and in assay [11] were 21.1 µM (active), 70.2 µM (active) and 100 µM (active), respectively.

As a reminder, the AC50 is the midpoint of the concentration-response curve, whichever way the signal moves.

For the origin of these results see PubChem BioAssay (EPA / NIEHS).
